Results taken from publication PMC7819943, “Rice protein-binding microarrays: a tool to detect cis-acting elements near promoter regions in rice”.
The full ranking holds about 39,000 sequences; the median of “fluorescence intensity (a.u.)” is about 4,300, and the highest 2% start at about 39,000. Shown is part of a subset that was picked to be rich in the highest values.

The sequences below were run against T1, OsSMF1 (Oryza sativa, UniProt Q6ZLB0 1-436) (assay: protein-binding microarray (RPBM); PBS, 2% BSA, 51.3 ng/ul salmon testes DNA, 50 uM zinc acetate, 200 nM TF, 25 C, 1 h; high values mean tight binding). Settings: protein: recombinant; tags: N-terminal polyhistidine and DsRed monomer fusion (pET32a); chain copies: 2; label: CyDye5-dUTP incorporated in the synthesized complementary strand; 3' TTTTT single-stranded linker to array surface; dsDNA, one strand shown.
T1 sequence: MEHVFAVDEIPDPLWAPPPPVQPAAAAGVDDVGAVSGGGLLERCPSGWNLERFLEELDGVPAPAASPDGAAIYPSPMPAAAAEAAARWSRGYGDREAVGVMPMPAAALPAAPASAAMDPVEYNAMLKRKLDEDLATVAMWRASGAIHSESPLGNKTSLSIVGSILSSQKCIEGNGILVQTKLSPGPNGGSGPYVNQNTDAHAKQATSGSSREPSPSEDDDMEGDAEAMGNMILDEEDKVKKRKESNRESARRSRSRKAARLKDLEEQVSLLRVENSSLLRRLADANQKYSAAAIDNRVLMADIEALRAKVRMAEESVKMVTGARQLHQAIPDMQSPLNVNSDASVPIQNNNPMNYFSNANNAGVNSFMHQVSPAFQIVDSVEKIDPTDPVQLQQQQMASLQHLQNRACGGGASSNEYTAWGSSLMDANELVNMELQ
Method in brief: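 Transcription factors were made in E. coli BL21-CodonPlus as N-terminal fusions to a polyhistidine tag and DsRed, then purified on Ni–NTA. After primer extension with Cy5-dUTP and blocking with 2% BSA, a custom Agilent array was exposed for 1 h at 25 °C to 200 nM protein in PBS, 2% BSA, salmon testes DNA and 50 µM zinc acetate. Washed arrays were scanned on an Axon 4000B, and the binding signal is per-feature fluorescence intensity in arbitrary units.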

Row | Sequence | binding signal
1 | CCTAAATAAGCTAGCAAAATAGCCAATGCCAGCCAATATTCGGAGTCACCTAGTGCAG | 28300 fluorescence intensity (a.u.)
2 | ATAAAGTCCTTATCGGACACTAAACGCACTTTCCTAAAGACGGAGTCACCTAGTGCAG | 39200 fluorescence intensity (a.u.)
3 | TAAACGCAAATTCTATATCACAACCACGTAAGTTTAGTAGCGGAGTCACCTAGTGCAG | 3870 fluorescence intensity (a.u.)
4 | TTGGCTGGAGCATCGTCACTACTATTCGACACTAAGGTGTCGGAGTCACCTAGTGCAG | 3240 fluorescence intensity (a.u.)
5 | TCCCGTGCAGCCGTGGCAGCCGCGCGCTGCTCGAGTCCGGCGGAGTCACCTAGTGCAG | 4470 fluorescence intensity (a.u.)
6 | GATTAATACGACTACTGTCATACGTACTGTACATGTCATGCGGAGTCACCTAGTGCAG | 3720 fluorescence intensity (a.u.)
7 | CAGGGCAGCGGCAGGTGGGGAGGAGGCCGGCGGGTCGGCGCGGAGTCACCTAGTGCAG | 3470 fluorescence intensity (a.u.)
8 | CATCGTCCGCCGTGACACGCTGGCGGAGTCCGTGGTGCTACGGAGTCACCTAGTGCAG | 5010 fluorescence intensity (a.u.)
9 | GCAAAATGTCAGGCCGACACAACCCGTCATACTCTTCATGCGGAGTCACCTAGTGCAG | 3480 fluorescence intensity (a.u.)
10 | TTGAAATGTTTAAGTTGTTTTAAAATTATTCTATATATTTCGGAGTCACCTAGTGCAG | 37800 fluorescence intensity (a.u.)
11 | TATATGAAATTATTATTTGATTTCTTGATCATATAATGTACGGAGTCACCTAGTGCAG | 3440 fluorescence intensity (a.u.)
12 | AACCACCCTCCGCCGCCGCCGCCGCTCGCCGTAGTCACCTCGGAGTCACCTAGTGCAG | 3180 fluorescence intensity (a.u.)
13 | CCCACCATTGCCGCCGTGTCCGGCAACCTAACGAACCTCGCGGAGTCACCTAGTGCAG | 4100 fluorescence intensity (a.u.)
14 | AACATAATGTTTTAACTTAAACCTTAATAATGAAATTTCTCGGAGTCACCTAGTGCAG | 3670 fluorescence intensity (a.u.)
15 | CCAGCAGCCCCTCTCTCATCCATGGTAGTGCTCTGTCATGCGGAGTCACCTAGTGCAG | 3400 fluorescence intensity (a.u.)
16 | ATGGGGTGGATGCGTCAGAATTTACATAGGCACGGAACGTCGGAGTCACCTAGTGCAG | 5800 fluorescence intensity (a.u.)
17 | ATTTCATCCTTATTAGGGCCTATTTGGAGCATTGGCAGGGCGGAGTCACCTAGTGCAG | 3750 fluorescence intensity (a.u.)
18 | GCGAAGCAACATGCTGCTGCTCAAGAGGAGGAAGATGGTGCGGAGTCACCTAGTGCAG | 3350 fluorescence intensity (a.u.)
19 | ATATATACTCCAAGCTCGGTGAGCCAGCATCACCACCAACCGGAGTCACCTAGTGCAG | 3220 fluorescence intensity (a.u.)
20 | CTGTATTCATTAGGGTGGGACTGTATACTATAGTTATTATCGGAGTCACCTAGTGCAG | 3190 fluorescence intensity (a.u.)
21 | GTCTAGCTAGTGCAATTAGAGTAACCTATATATCACACAACGGAGTCACCTAGTGCAG | 52200 fluorescence intensity (a.u.)

Row | Sequence | binding signal
22 | CTATGGCTCATGAGCCAAAATTCAAAAGGCTAACGTTGGCCGGAGTCACCTAGTGCAG | 43400 fluorescence intensity (a.u.)
23 | GAAACCCGGCCACATCACTCCTTCCCTATGCTCCAGTGAGCGGAGTCACCTAGTGCAG | 8040 fluorescence intensity (a.u.)
24 | ACACACACACACACCCACCACACCACCCCGGCCGCTTCCGCGGAGTCACCTAGTGCAG | 3210 fluorescence intensity (a.u.)
25 | TCCATTGCATATAATTCAATTCATCGAAATCATGACATTTCGGAGTCACCTAGTGCAG | 46400 fluorescence intensity (a.u.)
26 | ACCTGGTAACTGAACACAGGATGGAAACTCTGAATAATGACGGAGTCACCTAGTGCAG | 3250 fluorescence intensity (a.u.)
27 | GCATGGTGGCGGCGGGAAGGAGGAGTGGGGCGGCGGGTGCCGGAGTCACCTAGTGCAG | 3770 fluorescence intensity (a.u.)
28 | AGAATTCCGTGATACGCGCATACGCGTCGACAAGAGAAATCGGAGTCACCTAGTGCAG | 3280 fluorescence intensity (a.u.)
29 | GTTCGCCGTGGATTTCTTTTCTTGCGTCAGTGATACTGATCGGAGTCACCTAGTGCAG | 5040 fluorescence intensity (a.u.)
30 | TCCCACTCGATTTGGGAGAAAATACAGGGATTAAACTCTGCGGAGTCACCTAGTGCAG | 3550 fluorescence intensity (a.u.)
31 | TTTAGTGGCAGTCTTATAATAACGATTCAAAATAGTGGCACGGAGTCACCTAGTGCAG | 3190 fluorescence intensity (a.u.)
32 | GCGGTTTATGTACACGTCAGCATTTTGCTTCCTTCCTTCCCGGAGTCACCTAGTGCAG | 47800 fluorescence intensity (a.u.)
33 | CACGTGGGACGAAAACTAGGTCAACATCGCCACGTCAGCGCGGAGTCACCTAGTGCAG | 45900 fluorescence intensity (a.u.)
34 | ACTACAAATAGATCGAACAGAAACAGAGCATCACGACGACCGGAGTCACCTAGTGCAG | 40300 fluorescence intensity (a.u.)
35 | TGGCATTGACGTGGCGCTTACGTGGCATTATATCTTGAAACGGAGTCACCTAGTGCAG | 33400 fluorescence intensity (a.u.)
36 | CTCGATCACACACGGTGTCACAGTCACAGGTGCATTGACGCGGAGTCACCTAGTGCAG | 7140 fluorescence intensity (a.u.)
37 | GTTGACCCGCAGTTCCCCTTTGTTTTCCACGTGTTTCTTCCGGAGTCACCTAGTGCAG | 7790 fluorescence intensity (a.u.)
38 | CGGTTTTAGCTGACGTGGCGCCTACGTGGCAAAGTTGACCCGGAGTCACCTAGTGCAG | 44700 fluorescence intensity (a.u.)
39 | TATATAAGAGACCTCACCTCCAAGAATCTCCAGAGAGAGACGGAGTCACCTAGTGCAG | 22900 fluorescence intensity (a.u.)
40 | GGGGAGAGGGAGGAGGAGGAGGAGAGTGGCTACTAGTACTCGGAGTCACCTAGTGCAG | 3380 fluorescence intensity (a.u.)
41 | CCAGGTCACATTCACATCTCTCTTTACCAAAGCTAAGCCACGGAGTCACCTAGTGCAG | 48100 fluorescence intensity (a.u.)
42 | GGTTGAAGTTAATACGTGCCAAATCTATAACTTTATTCCGCGGAGTCACCTAGTGCAG | 3300 fluorescence intensity (a.u.)

Row | Sequence | binding signal
43 | GATAGGCAAAGCTTCGAACTTTGGGCTGAAAACAAATTTTCGGAGTCACCTAGTGCAG | 28400 fluorescence intensity (a.u.)
44 | CAACAGCAGCAGCTACAACGCGGCATCCATGGCCGCCGCGCGGAGTCACCTAGTGCAG | 53300 fluorescence intensity (a.u.)
45 | ACCAACGGCCCGAGTCCGACACACGTCTCACGCACGAGCACGGAGTCACCTAGTGCAG | 3910 fluorescence intensity (a.u.)
46 | CCCAAAGCTGACGTACAGCACCGACCCGGTCGGCTGCTCGCGGAGTCACCTAGTGCAG | 4200 fluorescence intensity (a.u.)
47 | TTCATCCTATCACATCAAATATTTGGATACATACATGGAGCGGAGTCACCTAGTGCAG | 45500 fluorescence intensity (a.u.)
48 | CGCCGCCTCCGCCTCCGCCTCCGCTGCTCGCCGACCGGAGCGGAGTCACCTAGTGCAG | 4680 fluorescence intensity (a.u.)
49 | TTGTGACTTGATTTATCATCAAATGTTCTTTAAACATGACCGGAGTCACCTAGTGCAG | 3540 fluorescence intensity (a.u.)
50 | ATTGTTGACACTATGACTTTCTTACTTTGACCGCAATTTTCGGAGTCACCTAGTGCAG | 3720 fluorescence intensity (a.u.)
51 | CTAAATCCTCGGGTCCACATGTCATACTCAGCCTCTTTACCGGAGTCACCTAGTGCAG | 5460 fluorescence intensity (a.u.)
52 | CGGCCGCGTCAGGGAGGACGCCGCGCGGCACTACTTCCGGCGGAGTCACCTAGTGCAG | 3870 fluorescence intensity (a.u.)
53 | TTGTAAGCTCAGCCTAGATAGAGTGAAGATATTTTATTGGCGGAGTCACCTAGTGCAG | 49700 fluorescence intensity (a.u.)
54 | CTTCTTTCCCGCACGCGCGGCTCGCGCATGCATGCACGATCGGAGTCACCTAGTGCAG | 15000 fluorescence intensity (a.u.)
55 | CGGCCCAGCAGGCGAGCGTGACGTGGACCGGTCGTTTCGCCGGAGTCACCTAGTGCAG | 5650 fluorescence intensity (a.u.)
56 | AAACATCAATTGTATTATCCTTGAAAAGAAGGCACATCACCGGAGTCACCTAGTGCAG | 44800 fluorescence intensity (a.u.)
57 | CAATCTGTCATCTCTTTACCAGTCTCATTGACATGTGGGCCGGAGTCACCTAGTGCAG | 3270 fluorescence intensity (a.u.)
58 | CTTCATACTGCAGTATCTGAAAAGATGTCATTGTAAAGTTCGGAGTCACCTAGTGCAG | 3140 fluorescence intensity (a.u.)
59 | ACTGCCATGGTTGCGGAGCAGGATGGTGACGTGGATCCCACGGAGTCACCTAGTGCAG | 17700 fluorescence intensity (a.u.)
60 | ATACCGCGACAATGACATCTGAGTCAATGACTCGTGATAACGGAGTCACCTAGTGCAG | 4510 fluorescence intensity (a.u.)
61 | GTTCCATTCCAATCCCATGAAAGCAACAGCGCTGCCTATCCGGAGTCACCTAGTGCAG | 35800 fluorescence intensity (a.u.)
